{
  "source": "PubChem BioAssay AID2235",
  "about": "(The Scripps Research Institute Molecular Screening Center, 2010)",
  "note": "The campaign covered roughly 320,000 compounds. About 2,800 (0.88%) were called active. For the sample, actives were picked, then their nearest neighbours and some compounds at random. Values without a mark were called inactive.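 The calls were made as follows: active = inhibition above the mean inhibition of all tested compounds plus 3 SD, computed separately for each screening campaign (cut at about 15% in these data); inactive = the rest.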",
  "data": [
    {"biological_target": "Serine/threonine-protein phosphatase PP1-alpha catalytic subunit (Homo sapiens) (UniProt P62136)", "sequence (P62136 whole entry, looked up)": "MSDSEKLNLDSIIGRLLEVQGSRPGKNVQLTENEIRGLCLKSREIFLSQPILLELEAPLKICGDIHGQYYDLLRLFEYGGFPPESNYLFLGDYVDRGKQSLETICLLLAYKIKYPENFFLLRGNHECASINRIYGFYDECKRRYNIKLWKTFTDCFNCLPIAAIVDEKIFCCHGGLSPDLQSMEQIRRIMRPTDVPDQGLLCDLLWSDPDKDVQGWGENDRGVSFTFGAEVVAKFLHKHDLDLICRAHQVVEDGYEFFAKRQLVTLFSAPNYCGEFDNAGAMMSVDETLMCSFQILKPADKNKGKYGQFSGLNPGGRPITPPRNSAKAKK", "experiment": "PP1-alpha phosphatase inhibitors, primary screen, counter-screen for PP5 inhibitor project, biochemical, fluorescence, OMFP substrate, single point (AID 2235)", "details": "purified PP1alpha, at 6.7 µM, active compounds read high", "values": [
      {"compound": "Cc1noc(C)c1S(=O)(=O)NCCc1ccc(S(N)(=O)=O)cc1", "inhibition": "-1.43%"},
      {"compound": "COc1cc(S(=O)(=O)Nc2ncn[nH]2)ccc1Cl", "inhibition": "-0.04%"},
      {"compound": "C/C(CC(O)(/C=N/O)c1ccccc1)=N\\O", "note": "(configuration not stated)", "inhibition": "31.4% (active)"},
      {"compound": "COc1ccc(C2C(C(C)=O)=C(O)C(=O)N2Cc2cccnc2)cc1", "note": "(configuration not stated)", "inhibition": "-4.55%"},
      {"compound": "CC1CCCCN1S(=O)(=O)c1ccc(C(=O)Nc2nnc(-c3cccs3)o2)cc1", "note": "(configuration not stated)", "inhibition": "25.9% (active)"},
      {"compound": "COc1ccc(NC(=O)CNC(=O)Cc2ccccc2)cc1OC", "inhibition": "-3.57%"},
      {"compound": "N#Cc1c(-c2ccccc2)nc(SCc2cccc(C(F)(F)F)c2)[nH]c1=O", "inhibition": "22.1% (active)"},
      {"compound": "CCC(C)(C)NC(=O)C(c1ccc(O)cc1)N(C(=O)Cn1nnc2ccccc21)c1ccc(NC(C)=O)cc1", "note": "(configuration not stated)", "inhibition": "4.46%"},
      {"compound": "Cc1onc(-c2ccccc2Cl)c1C(=O)NCCn1ccc2ccccc21", "inhibition": "0.26%"},
      {"compound": "N#Cc1ccc(Oc2cc(C(F)(F)F)nc(-c3ccccn3)n2)cc1", "inhibition": "-1.29%"},
      {"compound": "COC(=O)Nc1ccc(S(=O)(=O)Nc2cc(OC)nc(OC)n2)cc1", "inhibition": "0.14%"},
      {"compound": "CN(CCOc1ccccc1)C(=O)c1cc(-c2ccco2)nc2ccccc12", "inhibition": "11%"},
      {"compound": "CCCCCN(C(=O)NC(=O)Nc1cccc(C)c1C)S(C)(=O)=O", "inhibition": "4.61%"},
      {"compound": "Cc1cc2nc3c(=O)n(Cc4ccccc4)c(=O)[nH]c3nc2cc1N", "inhibition": "2.81%"},
      {"compound": "Cc1ccc(CSCC2Nc3ccc(C(=O)N4CCN(c5ccc(F)cc5)CC4)cc3NC2=O)cc1", "note": "(configuration not stated)", "inhibition": "17.7% (active)"},
      {"compound": "Cc1cccc(NC(=O)c2ccc(S(=O)(=O)N(C)CC3CCCO3)cc2)c1C", "note": "(configuration not stated)", "inhibition": "0.75%"},
      {"compound": "Cc1ccc(-c2nn(-c3ccccc3)cc2/C=C/C(=O)Nc2cccc(S(N)(=O)=O)c2)cc1", "inhibition": "2.13%"},
      {"compound": "Cc1ccc(-c2cc(C(=O)N/N=C/C=C/c3ccco3)c3ccccc3n2)cc1C", "inhibition": "20% (active)"},
      {"compound": "Cc1ccc(-c2nc(SCC(=O)Nc3ccccc3OC(F)F)c3c(C)c(C(=O)O)sc3n2)cc1", "inhibition": "52% (active)"},
      {"compound": "Cc1ccc(CNC(=O)CCN2C(=O)[C@@H]3Cc4ccccc4CN3C2=O)cc1", "inhibition": "3.38%"},
      {"compound": "COc1ccc(-n2nc3c(N4CCC(C(=O)NCc5ccccc5)CC4)nnc(C)c3c2C)cc1", "inhibition": "4.6%"},
      {"compound": "COc1ccc(NC(=O)CN(C)C(=O)c2cc(C3CC3)nn2-c2ccccc2)cc1", "inhibition": "-0.28%"},
      {"compound": "CC(=O)Nc1ccc(NC(=O)CSc2nnc(C3CC3)n2-c2ccccc2)cc1", "inhibition": "-2.45%"},
      {"compound": "CC(C)Oc1ccc(CC(=O)NNC(=S)Nc2ccc(Br)cc2)cc1", "inhibition": "6.13%"},
      {"compound": "O=C1N=C(N2CCCC2)S/C1=C\\c1cccc(Br)c1", "inhibition": "-0.89%"},
      {"compound": "Cc1ccc(Oc2nc3ccccc3n3c(C)nnc23)cc1", "inhibition": "-3.88%"},
      {"compound": "COc1cc(NC(=O)COC(=O)c2cnc(C)cn2)c(C)cc1[N+](=O)[O-]", "inhibition": "-3.47%"},
      {"compound": "O=C1OC(c2ccc(Cl)cc2)=N/C1=C\\c1cccnc1", "inhibition": "-0.8%"},
      {"compound": "O=S(=O)(NCc1ccc2c(c1)OCO2)c1cccc2nsnc12", "inhibition": "-1.4%"},
      {"compound": "CCOC(=O)Cn1c(-c2cccnc2Cl)nc2ccccc21", "inhibition": "2.18%"},
      {"compound": "CCOc1ccc(C(=O)NC(C(=O)NCc2ccccn2)C(C)C)cc1", "note": "(configuration not stated)", "inhibition": "1.59%"},
      {"compound": "O=C1Nc2cc(C(=O)N3CCN(c4ccc(F)cc4)CC3)ccc2NC1CSCc1cccc(F)c1", "note": "(configuration not stated)", "inhibition": "14.3%"},
      {"compound": "COc1cc(NC(=S)NNC(=O)CC(C)C)c(OC)cc1Cl", "inhibition": "-3.43%"},
      {"compound": "CCN(CC)Cc1c(C(=O)N/N=C/c2cccc(OCc3ccc(F)cc3)c2)nnn1-c1nonc1N", "inhibition": "-5.41%"},
      {"compound": "Oc1ccccc1C1=NN(c2ccccc2)C(c2ccccc2)C1", "note": "(configuration not stated)", "inhibition": "0.4%"},
      {"compound": "CC(C)NC(=O)NC(=O)COC(=O)c1ccc(NC(=O)CC#N)cc1", "inhibition": "-2.32%"},
      {"compound": "O=C(N=C1SC2CS(=O)(=O)CC2N1c1cc(Cl)ccc1Cl)C1CC1", "note": "(configuration not stated)", "inhibition": "18.9% (active)"},
      {"compound": "CCOC(=O)c1c(Cc2ccc(Cl)cc2)c[nH]c1C", "inhibition": "0.15%"},
      {"compound": "CC(=O)Nc1ccc(S(=O)(=O)N2CCn3cccc3C2C)cc1", "note": "(configuration not stated)", "inhibition": "0.86%"},
      {"compound": "COc1ccccc1/C=N\\Nc1cc(C)nc(-n2nc(C)cc2C)n1", "inhibition": "30.7% (active)"},
      {"compound": "COC(=O)C1NN=C(C(=O)c2ccc(Br)cc2)C1c1cccc(Br)c1", "note": "(configuration not stated)", "inhibition": "1.62%"},
      {"compound": "O=C(CN1CCN(Cc2ccccc2)CC1)NC(c1ccccc1)c1ccccc1", "inhibition": "10.6%"},
      {"compound": "Cc1ccc(NS(=O)(=O)c2ccc(N/N=C/c3ccccc3OCC(=O)O)c([N+](=O)[O-])c2)c(C)c1", "inhibition": "21.9% (active)"},
      {"compound": "CCCOc1ccc(C2C(C(=O)c3ccc(C)o3)=C(O)C(=O)N2CCCn2ccnc2)cc1", "note": "(configuration not stated)", "inhibition": "33.5% (active)"},
      {"compound": "CC(C)c1nnc(NC(=O)CCC(=O)N2CCN(c3cccc(Cl)c3)CC2)s1", "inhibition": "-3.62%"},
      {"compound": "CCOC(=O)c1cc(-c2ccc(F)cc2)n(CC(=O)NCc2ccccn2)c1C", "inhibition": "-3.29%"},
      {"compound": "O=C(N/N=C/C=C/c1ccco1)c1cccs1", "inhibition": "-2.08%"}
    ]}
  ]
}
